ADAM17 inh – ADAM17 inhibitors, primary screen, biochemical, QFRET; 0.83% of 370,000 active; inhibition, % at 6.95 µM; recombinant ADAM17, EDANS/DABCYL FRET peptide cleavage; AID 720648, 2013;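 active means inhibition above the mean of compounds lying between control limits plus 3 SD, set per campaign, cut at about 8.5% in these data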;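 further: 0% = DMSO-only wells as the low control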
ADAM10 inh – human ADAM10 inhibitors, primary screen, biochemical, QFRET, HTS; recombinant ADAM10, EDANS/DABCYL FRET peptide cleavage, 3 h; 0.62% of 370,000 active; Disintegrin and metalloproteinase domain-containing protein 10 (Homo sapiens), O14672; inhibition, % at 7 µM;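 active means inhibition above a per-campaign cutoff equal to the mean of compounds falling between control-based bounds plus 3 SD, cut at about 20% in these data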;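 further: 0% = DMSO wells while the 100% control is not disclosed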
proKLK7 act – proKLK7 zymogen activators, primary screen, biochemical, fluorescence intensity. Kallikrein-7 (Homo sapiens), P49862. purified proKLK7, EDANS-DABCYL substrate fluorescence; 100% is mature enzyme control, 0% vehicle. activation, % at 7 µM. 0.9% of 370,000 active. AID 652039, 2013;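 active means activation above the mean of all tested compounds plus 3 SD, computed per campaign excluding outliers beyond control limits, cut at about 13% in these data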
Target sequence (P49862 whole entry, looked up): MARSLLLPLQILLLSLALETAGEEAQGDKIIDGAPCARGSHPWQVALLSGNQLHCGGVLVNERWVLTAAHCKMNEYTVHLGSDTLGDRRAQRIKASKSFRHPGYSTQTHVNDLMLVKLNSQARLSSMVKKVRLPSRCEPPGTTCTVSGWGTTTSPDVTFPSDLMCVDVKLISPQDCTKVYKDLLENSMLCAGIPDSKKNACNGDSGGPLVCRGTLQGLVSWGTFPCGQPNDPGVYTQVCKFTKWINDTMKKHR
PLCb3 inh – human PLC-beta3 inhibitors, primary screen, biochemical, fluorescence; 1-phosphatidylinositol 4,5-bisphosphate phosphodiesterase beta-3 (Homo sapiens), Q01970; Purified PLC-beta3, fluorogenic substrate; inhibition, % at 12.2 µM; 0.18% of 370,000 active; in the data active means inhibition above about 11%;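 further: 0% = median of compound wells on plate and 100% = full blocker control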
PLC-gamma1 inh – PLC-gamma1 enzyme inhibitors, primary screen, biochemical, fluorescence, purified enzyme | 0.84% of 370,000 active | 1-phosphatidylinositol 4,5-bisphosphate phosphodiesterase gamma-1 (Homo sapiens), P19174 | inhibition, % at 12.2 µM | fluorogenic substrate; in the data active means inhibition above about 9.5%
ADAM10 confirm – human ADAM10 inhibitors, confirmation, biochemical, QFRET, triplicate; inhibition, % at 6.95 µM; 1% of 2,100 active; ADAM10 QFRET peptide cleavage, EDANS fluorescence; shares compounds with ADAM10 inh;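 active means inhibition above about 20% chosen separately for each screening run, limit read from the data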;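 further: 0% = DMSO wells and 100% = marimastat wells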
ADAM17 ctr – ADAM17 inhibitors, counter-screen for ADAM10 exosite inhibitor project, biochemical, QFRET, high throughput | ADAM17 QFRET peptide cleavage, EDANS fluorescence | 0.5% of 2,100 active | AID 743214, 2013 | shares compounds with ADAM10 inh | inhibition, % at 6.95 µM;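 active means mean triplicate inhibition above the solvent-only control wells' mean plus 3 SD, cut at about 12% in these data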;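 further: 0% = DMSO wells and 100% = marimastat wells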
ADAM10 ctr – ADAM10 inhibitors, counter-screen for ADAM17 exosite inhibitor project, biochemical, FRET, human ADAM10; shares compounds with ADAM17 inh; recombinant ADAM10, EDANS/DABCYL FRET peptide cleavage, 3 h; inhibition, % at 6.95 µM; 47% of 2,900 active; AID 743256, 2014;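 active means mean inhibition over the triplicate runs exceeds the activity threshold set in the earlier primary screen, cut at about 20% in these data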;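 further: 0% = DMSO wells and 100% = marimastat wells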
ADAM17 confirm – ADAM17 inhibitors, hit retest, confirmation, biochemical, QFRET peptide cleavage; 65% of 2,900 active; inhibition, % at 6.95 µM; shares compounds with ADAM17 inh; AID 743257, 2014; recombinant ADAM17, EDANS/DABCYL QFRET peptide cleavage;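 active means mean inhibition across replicates above the hit cutoff set in the primary screen, cut at about 8.5% in these data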;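 further: 0% = DMSO wells and 100% = marimastat wells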
* marks the source's active call; other numbers are inactive results; . = no result shown. Compounds with a hit are over-represented: about 2.9% of the library has one in this group of screens.

SMILES	ADAM17 inh	ADAM10 inh	proKLK7 act	PLCb3 inh	PLC-gamma1 inh	ADAM10 confirm	ADAM17 ctr	ADAM10 ctr	ADAM17 confirm
Cc1ccc(S(=O)(=O)Nc2ccc(SC(F)F)cc2)c(C)c1	11.4*	26.6*	0.1	1.7	4.1	3.1	2.0	23.4*	11.1*
NC(=O)COC(=O)c1ccc(Cl)c(S(=O)(=O)N(Cc2ccccc2)c2ccc(Cl)cc2)c1	10.3*	25.9*	-0.5	-1.7	5.3	7.8	2.1	24.3*	13.6*
C[C@H](c1ccccc1)N1C[C@@H](COCc2ccccc2)Oc2cccc(Oc3ccc(C(C)(C)C)cc3)c2S1(=O)=O	-3.6	-9.0	0.2	-0.7	-1.1	.	.	.	.
O=C(Nc1ccccc1)OCc1cc(-c2ccccc2Cl)on1	9.0*	26.9*	0.1	-1.2	2.5	9.0	3.0	35.8*	17.5*
Cc1ccc2c(c1)-n1c(nc3ccccc3c1=O)C(Cc1ccc(O)cc1)NC2=O (stereo not drawn)	-3.3	-0.1	0.0	0.1	1.2	.	.	.	.
O=C(CSc1nc2ccccc2c(=O)n1-c1ccc(F)c(Cl)c1)Nc1cccc(S(=O)(=O)N2CCOCC2)c1	10.0*	19.9*	-0.3	-0.4	-1.3	7.5	2.0	29.8*	20.2*
COc1ccccc1N(CC(=O)NCc1ccco1)S(=O)(=O)c1ccc(C)cc1	-2.0	-7.3	0.1	-6.6	-3.3	.	.	.	.
OC[C@@H]1CN(Cc2ccc(-c3ccccc3)cc2)C[C@H](n2cnc3c(NCc4ccc(F)cc4)ncnc32)O1	8.9*	22.8*	0.5	3.0	0.8	5.8	3.7	29.4*	17.8*
Nc1[nH]c(C(=O)c2ccccc2)c(-c2ccc3ccccc3c2)c1C(=O)NC1CC1	-3.4	-6.5	1.1	-5.3	-7.6	.	.	.	.
Cc1ccc(Nc2nnc(SCC(=O)Nc3cccc(S(=O)(=O)N4CCCCC4)c3)s2)cc1	10.8*	26.6*	-0.1	-0.2	3.7	8.9	3.3	29.6*	17.1*
COc1ccc(C(=O)NNS(=O)(=O)c2ccccc2)cc1	-2.2	-1.5	-0.2	-0.4	-0.8	.	.	.	.
Cc1nc(-c2ccc(F)cc2)c(CC(=O)N(C)CC(=O)Nc2ccc(Cl)c(C(F)(F)F)c2)s1	18.9*	31.6*	-0.7	1.6	6.8	1.4	0.9	25.5*	14.5*
C[C@H](NC(=O)c1nc[nH]c1C(=O)N[C@@H](Cc1ccccc1)C(=O)OCc1ccccc1)C(=O)OC(C)(C)C	10.6*	24.4*	0.4	6.4	1.1	9.7	2.9	26.1*	13.6*
CC(C)CNC(=S)NC1CC2CCCC(C1)N2Cc1ccco1 (stereo not drawn)	-1.8	-3.3	0.1	3.0	0.4	.	.	.	.
O=C(COC(=O)C1CCN(S(=O)(=O)c2ccc3c(c2)OCCO3)CC1)NC1CCCCC1	-2.3	1.6	0.2	0.1	0.4	.	.	.	.
C[C@H](NC(=O)c1nc[nH]c1C(=O)N[C@@H](CCCCNC(=O)OC(C)(C)C)C(=O)OC(C)(C)C)C(=O)OCc1ccccc1	15.1*	29.3*	-0.2	4.0	2.9	5.8	1.2	41.8*	23.1*
CCOC(=O)C1(CCOC)CCCCC1=O (stereo not drawn)	-3.4	-17.3	-0.2	0.8	1.9	.	.	.	.
CCOc1cc(N2CCOCC2)c(OCC)cc1NC(=O)CSc1ccccc1C(=O)O	-3.2	-9.9	-0.2	-8.8	5.1	.	.	.	.
COc1ccccc1C(CCNS(=O)(=O)c1ccc(C)cc1)c1ccco1 (stereo not drawn)	9.3*	21.4*	-0.6	-2.2	2.2	5.0	1.9	27.2*	17.6*
COc1ccc(N/N=C(/C(N)=O)C2=NC(C)(C)Cc3ccccc32)cc1	13.8*	28.2*	-0.2	5.8	2.3	2.7	0.3	8.6	4.7
CCOC(=O)c1c(NC(=O)CN2C(=O)NC(C)(c3ccc(OC(F)F)cc3)C2=O)sc(C)c1C (stereo not drawn)	10.9*	22.0*	-0.2	-3.8	1.8	19.0	5.7	34.2*	19.7*
O=C(CSc1nnc(-c2ccccn2)n1-c1ccccc1)c1ccc(Cl)c(Cl)c1	-0.7	-2.2	0.0	-2.2	-2.4	.	.	.	.
Cc1cccc(NC(=S)N/N=C/c2ccc([N+](=O)[O-])s2)c1	13.0*	25.9*	0.4	-15.7	-15.6	7.5	4.0	22.8*	15.3*
CCOC(=O)c1ccc(NC(=S)NCCc2ccccc2)cc1	11.1*	46.0*	-0.1	-4.2	2.4	1.2	0.3	21.3*	10.6*
Cc1ccc(C(=O)NNC(=O)C2CCN(C(=O)OC(C)(C)C)CC2)cc1	0.7	-2.1	0.2	-5.7	-1.4	.	.	.	.
SMILES	ADAM17 inh	ADAM10 inh	proKLK7 act	PLCb3 inh	PLC-gamma1 inh	ADAM10 confirm	ADAM17 ctr	ADAM10 ctr	ADAM17 confirm
Cc1cc(NC(=O)Cc2cn(C)c3ccccc23)ccc1Nc1cccnc1	0.2	6.0	0.7	-6.0	-1.7	.	.	.	.
O=C(Nc1ccc(O)c(-c2nc3ccccc3s2)c1)c1cccs1	1.1	1.3	-0.1	-114.7	-101.5	.	.	.	.
COc1ccc(CNCC#Cc2ccc(C(F)(F)F)cc2)c(OC)c1	-4.6	-4.5	0.9	-4.7	-3.9	.	.	.	.
Cc1cc(NCCc2c[nH]c3ccccc23)ccc1Nc1cccnc1	-7.4	-22.1	0.1	-40.1	-38.5	.	.	.	.
COc1ccc(C(=O)Nc2ccc(OCC(=O)N3CCOCC3)cc2)c(OC)c1OC	-1.6	-7.2	0.5	-5.0	-0.8	.	.	.	.
Cc1cc(F)ccc1C(O)c1ncc(-c2cccc(OCc3ccccc3)c2)[nH]1 (stereo not drawn)	9.7*	29.4*	0.0	3.3	-0.2	11.6	3.6	38.7*	20.2*
